Where “and” joins values, the source holds several entries; their conditions need not be identical. Equal entries are not always repeated. Among all 5,500 compounds or so, about 2,000 (36%) were called active. Another 18% or so got no clear call; they are omitted. Rule as the data show it: active = normalized growth mostly below about 0.91 (no sharp cut-off); inconclusive = no clear call, values can overlap the other calls; inactive = mostly above about 0.92. The list shows a part of the results.
Assay: chemical genetic growth profiling, strain panel (AID 1159580);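 also: tested at 20 µM; growth read once vehicle control cultures reached saturation at 30 °C; 1 = growth at the plate median or of vehicle wells; lower values mean less growth of the strain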
Details: S. cerevisiae deletion strains, growth OD

Measured: normalized growth

N=c1nc(N2CCCCC2)cc(N)n1O
inactive: locus YAL013W, strain DEP1, stronger effect = lower value 0.981 and 0.989 | locus YAL021C, strain ccr4, stronger effect = lower value 0.989 | locus YAL026C, strain drs2, stronger effect = lower value 1 | locus YAL030W, strain snc1, stronger effect = lower value 0.984 | locus YAL040C, strain CLN3, stronger effect = lower value 1.03 | locus YBL061C, strain skt5, stronger effect = lower value 0.977 | locus YBR009C, strain hhf1, stronger effect = lower value 1 | locus YBR021W, strain FUR4, stronger effect = lower value 1.09 | locus YBR023C, strain chs3, stronger effect = lower value 0.985 | locus YBR171W, strain sec66, stronger effect = lower value 0.984 | locus YBR229C, strain ROT2, stronger effect = lower value 0.955 | locus YBR231C, strain swc5, stronger effect = lower value 1 | locus YBR279W, strain paf1, stronger effect = lower value 0.992 | locus YCL011C, strain gbp2, stronger effect = lower value 0.963 | locus YCL016C, strain dcc1, stronger effect = lower value 0.97 | locus YCL029C, strain bik1, stronger effect = lower value 0.99 | locus YCL061C, strain MRC1 (second series), stronger effect = lower value 1 | locus YCL061C, strain MRC1, stronger effect = lower value 0.991 | locus YCL069W, strain vba3, stronger effect = lower value 0.992 | locus YCR088W, strain abp1, stronger effect = lower value 0.989 | locus YDL005C, strain med2, stronger effect = lower value 0.997 | locus YDL035C, strain GPR1, stronger effect = lower value 0.98 | locus YDL040C, strain nat1, stronger effect = lower value 0.992 | locus YDL074C, strain BRE1, stronger effect = lower value 1.02 | locus YDL101C, strain DUN1, stronger effect = lower value 0.988 | locus YDL134C, strain PPH21, stronger effect = lower value 0.975 | locus YDL185W, strain tfp1, stronger effect = lower value 0.978 | locus YDL192W, strain arf1, stronger effect = lower value 0.983 | locus YDR001C, strain nth1, stronger effect = lower value 0.979 | locus YDR069C, strain doa4, stronger effect = lower value 0.996 | locus YDR101C, strain arx1, stronger effect = lower value 1.01 | locus YDR137W, strain rgp1, stronger effect = lower value 0.977 | locus YDR150W, strain NUM1, stronger effect = lower value 0.963 and 1.01 | locus YDR159W, strain sac3, stronger effect = lower value 1.04 | locus YDR162C, strain NBP2, stronger effect = lower value 0.968 | locus YDR195W, strain ref2 0.981 | locus YDR297W, strain sur2, stronger effect = lower value 0.981 | locus YDR318W, strain mcm21, stronger effect = lower value 1 | locus YDR334W, strain swr1, stronger effect = lower value 0.936 | locus YDR335W, strain msn5, stronger effect = lower value 0.979 | locus YDR363W, strain ESC2, stronger effect = lower value 0.979 | locus YDR388W, stronger effect = lower value 0.949 | locus YDR392W, strain spt3, stronger effect = lower value 0.964 | locus YDR502C, strain sam2, stronger effect = lower value 0.959 | locus YEL003W, strain gim4, stronger effect = lower value 0.992 | locus YEL037C, strain rad23, stronger effect = lower value 0.989 | locus YEL061C, strain CIN8 (second series), stronger effect = lower value 0.982 | locus YEL061C, strain CIN8, stronger effect = lower value 0.982 | locus YER002W, strain NOP16, stronger effect = lower value 1.02 | locus YER015W, strain faa2, stronger effect = lower value 0.985 | locus YER016W, strain bim1, stronger effect = lower value 0.998 | locus YER110C, stronger effect = lower value 0.955 | locus YER111C, strain swi4, stronger effect = lower value 0.987 | locus YER155C, strain BEM2 (second series), stronger effect = lower value 1.03 | locus YER155C, strain BEM2, stronger effect = lower value 1.01 | locus YER167W, strain BCK2, stronger effect = lower value 0.989 | locus YFR010W, strain ubp6, stronger effect = lower value 0.982 | locus YGL078C, strain dbp3, stronger effect = lower value 0.985 | locus YGL086W, strain mad1, stronger effect = lower value 0.961 | locus YGL167C, strain pmr1, stronger effect = lower value 0.985 | locus YGL173C, strain kem1, stronger effect = lower value 0.984 | locus YGL227W, strain vid30, stronger effect = lower value 0.996 | locus YGL240W, strain doc1, stronger effect = lower value 1 | locus YGL248W, strain PDE1, stronger effect = lower value 0.981 | locus YGL253W, strain hxk2, stronger effect = lower value 0.96 | locus YGR078C, strain PAC10, stronger effect = lower value 1 and 0.978 | locus YGR135W, strain pre9, stronger effect = lower value 0.99 | locus YGR229C, strain SMI1, stronger effect = lower value 1.01 | locus YGR252W, strain gcn5, stronger effect = lower value 0.867 | locus YHR013C, strain ard1, stronger effect = lower value 0.962 | locus YHR027C, strain rpn1, stronger effect = lower value 0.976 | locus YHR030C, strain SLT2, stronger effect = lower value 0.982 | locus YHR079C, strain IRE1 (second series), stronger effect = lower value 1 | locus YHR079C, strain IRE1, stronger effect = lower value 0.997 | locus YHR094C, strain hxt1, stronger effect = lower value 0.991 | locus YHR129C, strain ARP1, stronger effect = lower value 0.988 | locus YHR142W, strain chs7, stronger effect = lower value 0.971 | locus YHR200W, strain rpn10, stronger effect = lower value 0.993 | locus YIL066C, strain RNR3, stronger effect = lower value 0.975 | locus YIL073C, strain SPO22, stronger effect = lower value 0.94 | locus YIL125W, strain kgd1, stronger effect = lower value 0.985 | locus YIR030C, strain dcg1, stronger effect = lower value 0.982 | locus YJL092W, strain hpr5, stronger effect = lower value 0.988 | locus YJL095W, strain BCK1 (second series), stronger effect = lower value 0.986 | locus YJL095W, strain BCK1, stronger effect = lower value 1.01 and 0.985 | locus YJL115W, strain asf1, stronger effect = lower value 0.966 | locus YJL129C, strain trk1, stronger effect = lower value 1 | locus YJL134W, strain LCB3, stronger effect = lower value 0.978 | locus YJL154C, strain vps35, stronger effect = lower value 0.976 | locus YJL164C, strain tpk1, stronger effect = lower value 0.999 | locus YJL166W, strain qcr8, stronger effect = lower value 0.957 | locus YJL168C, strain set2, stronger effect = lower value 0.995 | locus YJL187C, strain SWE1 (second series), stronger effect = lower value 0.983 | locus YJL187C, strain SWE1, stronger effect = lower value 0.992 | locus YJR043C, strain POL32, stronger effect = lower value 1.02 | locus YJR066W, strain TOR1, stronger effect = lower value 0.932

From PubChem BioAssay AID1159580 (chemical genetic matrix, 2015)
